Rows were chosen to be rich in hits. Some 11% of all compounds tested hit in one or more screens of this group.
HCV inh – blocks hepatitis C virus | Huh7.5.1 HCVcc-Cre infection, luciferase reporter, 44 h | Potency, µM (top dose mostly 41.8 µM), hits mostly inhibitors | 340,000 compounds, 3.4% hits | AID 651820
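Cells (1,000/well) were plated 4 h before compound, then infected with HCVcc-Cre virus (~0.5 moi). After 44 h further culture, infection was read as luciferase luminescence following a 15 min substrate incubation at room temperature.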
AmpC detergent – inhibitors of E. coli AmpC beta-lactamase with detergent. AmpC hydrolysis of nitrocefin, absorbance 480 nm, 0.01% Triton. 370,000 compounds, 0.041% hits. Potency, µM (top dose mostly 114 µM), hits mostly inhibitors. P00811. AID 485294; note: nearly all actives have a fitted effect of over 25% in size
Target sequence (P00811 whole entry, looked up): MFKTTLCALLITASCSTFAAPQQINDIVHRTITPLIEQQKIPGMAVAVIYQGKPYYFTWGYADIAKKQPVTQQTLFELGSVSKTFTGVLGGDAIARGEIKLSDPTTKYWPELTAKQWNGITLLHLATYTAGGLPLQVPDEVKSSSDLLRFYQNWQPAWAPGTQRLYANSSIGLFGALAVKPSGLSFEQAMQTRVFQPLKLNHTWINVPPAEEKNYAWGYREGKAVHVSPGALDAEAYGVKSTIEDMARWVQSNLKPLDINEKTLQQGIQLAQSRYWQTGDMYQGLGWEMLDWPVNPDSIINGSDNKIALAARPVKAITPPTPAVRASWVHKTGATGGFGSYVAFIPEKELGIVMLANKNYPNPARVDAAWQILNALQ
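20 mM phosphate pH 7.0 + 0.01% (detergent screen) or 0.0001% Triton X-100; 5.3 nM AmpC reagent; cpd preinc 15 min RT; nitrocefin (800 uM stock) to start; A480 q20 s × 4 min; Activity was normalised to no-enzyme and no-compound control wells.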
Pf growth 48h – P. falciparum growth inhibition at 48 hours (one generation); P. falciparum luciferase growth in erythrocytes, 48 h; Potency, µM (highest dose often 28.7 µM), most hits filed as inhibitors; 310,000 compounds, 5.9% hits; AID 504832
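Growth was read as firefly luciferase luminescence after a 48 h, 37 C, 5% CO2 exposure of compounds to reporter-bearing P. falciparum cultures (0.1% parasitemia, 2% hematocrit final) in Albumax-supplemented RPMI 1640.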
Pf growth 96h – inhibits malaria parasite growth, 96 h | AID 504834 | Potency, µM (titrated, usually from 28.7 µM), actives largely listed as inhibitors | P. falciparum luciferase reporter growth, 96 h | 320,000 compounds, 6.9% hits
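Erythrocytes infected with luciferase-expressing P. falciparum were dispensed at 2% hematocrit and 0.05% parasitemia (final), then incubated with compounds 96 hours at 37 C in 5% CO2. Luminescence after detection reagent addition reported growth.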
AMA1-RON2 inh – disrupts binding of P. falciparum AMA1 to RON2. AlphaScreen AMA1-biotinylated RON2 peptide binding. Potency, µM (titrated, usually from 58.2 µM), hits mostly inhibitors. 360,000 compounds, 0.2% hits. AID 720542; note: nearly all actives have a fitted effect of over 45% in size
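AMA1 (3D7) with his tag at 25 nM final met compounds first, then biotinylated RON2 peptide at 25 nM; detection used donor plus acceptor beads, 10 µg/mL apiece, read by AlphaScreen after 30 min at room temperature.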
AmpC inh no detg – inhibitors of E. coli AmpC beta-lactamase without detergent; AmpC nitrocefin hydrolysis, absorbance 480 nm, 0.0001% Triton; Potency, µM (highest dose often 57.1 µM), hits mostly inhibitors; P00811; 330,000 compounds, 0.52% hits; AID 485341; note: nearly all actives have a fitted effect of over 20% in size
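20 mM phosphate pH 7.0 + 0.01% (detergent screen) or 0.0001% Triton X-100; 5.3 nM AmpC reagent; cpd preinc 15 min RT; nitrocefin (800 uM stock) to start; A480 q20 s × 4 min; Activity was normalised to no-enzyme and no-compound control wells.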
Numbers stand for hits; . = inactive; ? = inconclusive; / = no result given; ! = not active in a repeat; [ ] = remark or other dose. Calls come from the whole dose curve; as a rule, active = well fitted curve in the direction sought with a large enough effect; inconclusive = small, poorly fitted or top-dose-only effect, or another doubt; inactive = no such curve, though single readings can be large; an effect the other way counts as inactive or inconclusive.

SMILES	HCV inh	AmpC detergent	Pf growth 48h	Pf growth 96h	AMA1-RON2 inh	AmpC inh no detg
CCOC(=O)C1CCCN(CC(=O)NC2=Nc3ccccc3N=C(C)C2c2ccccc2)C1 (stereo not drawn)	.	.	10.4µM	?	.	.
CC(C)(C=O)C1=CC(=O)c2ccccc2C1=O	7.1µM	?	?	?	.	.
O=C(Nc1ccc(NC(=S)NC(=O)c2ccccc2F)cc1)c1cccs1	?	.	?	?	.	.
CCCOc1ccc(NC(=O)CC2C(=O)N(c3ccccc3)C(=O)N2CCC(C)C)cc1 (stereo not drawn)	/	.	/	/	/	/
O=C(NN=C1CCN(Cc2ccccc2)CC1)c1cc(Br)ccc1O	.	.	.	1.9µM	.	.
CCN(CC)C(=O)COc1coc(CN2CCN(c3ccc(F)cc3)CC2)cc1=O	.	.	.	?	.	.
CC(C)(C)C1CCc2onc(C(=O)Nc3sc4c(c3C(N)=O)CCCC4)c2C1 (stereo not drawn)	/	.	/	/	/	/
CCC(=O)N1CCc2cc(S(=O)(=O)NCCC(=O)Nc3ccc(OC)c(OC)c3)ccc21	/	.	/	/	/	/
COc1ccccc1/C=C/C=C1\Oc2c(ccc(O)c2CN(C)C)C1=O	.	.	2.6µM	?	.	.
Cc1cc(CN2CCCC(C(=O)Nc3cccc(-n4cccn4)c3)C2)cc(C)c1O (stereo not drawn)	13µM	?	?	.	.	.
Cc1ccc(C)c(N=Nc2ccc(O)c3ncccc23)c1	6.3µM	.	2.1µM	?	.	.
COc1ccc(C2C=C(c3ccc(C)c(C)c3)Nc3ncnn32)c(OC)c1OC (stereo not drawn)	?	?	/	9.3µM	.	.
CC(C)(C)c1ccc2c(S(=O)(=O)O)c(C(C)(C)C)ccc2c1	/	/	.	?	/	/
N=c1ccn(Cc2ccc(Cl)c(Cl)c2)cc1	3.5µM	.	0.59µM	.	.	.
CCc1ccc(C2C(C(C)=O)=C(C(=O)OC)Nc3nnnn32)cc1 (stereo not drawn)	.	.	.	5.2µM	.	.
CCc1nnc2c(NCc3ccc(F)cc3)nc3ccccc3n12	/	.	/	/	/	/
C/C(CC(=O)Nc1ccc(Cl)c(C(F)(F)F)c1)=N\NC(N)=S	6.3µM	.	.	.	.	.
COC1CCCN(Cc2cn(C)nc2-c2ccc(Oc3ccccc3)cc2)C1 (stereo not drawn)	.	.	.	?	.	.
CCOc1ccccc1NC(=O)CN1C(=O)C2(SCC(=O)N2c2cccc(F)c2)c2ccccc21 (stereo not drawn)	/	.	/	/	/	/
O=C(c1cccc(C(F)(F)F)c1)N1CCc2c([nH]c3ccccc23)C1C(F)(F)F (stereo not drawn)	.	.	8.3µM	12µM	.	.
CCOC(=O)c1[nH]c(C)c(C(=O)NCc2ccccc2Cl)c1C	/	.	/	/	/	/
COc1cc(NC(=O)c2cc3cccc(OC)c3o2)cc(C(=O)Nc2cccc(C(F)(F)F)c2)c1	?	.	13.1µM	10.4µM	.	.
CCn1c2ccccc2c2c3ncc4cccn4c3ccc21	11.2µM	.	.	.	.	.
CC(=O)Nc1sc(N/N=C\c2ccc(O)cc2)nc1-c1cccs1	.	.	.	.	.	.
Cc1nc2c(C(=O)NCCCN(CC(C)C)CC(C)C)cnn2c(C)c1Cc1c(F)cccc1Cl	/	.	/	/	/	/
SMILES	HCV inh	AmpC detergent	Pf growth 48h	Pf growth 96h	AMA1-RON2 inh	AmpC inh no detg
c1ccc2c(c1)C(=Nn1cnnc1)c1ccccc1-2	?	.	.	12µM	.	.
Cc1ccc(C)c(N(C)C(=O)Cc2c(C(=O)O)[nH]c3ccc(Cl)cc23)c1	/	.	/	/	/	/
CC(=O)O[C@H]1C(=O)[C@@]2(C)[C@H]([C@H](OC(=O)c3ccccc3)[C@]3(O)C[C@H](OC(=O)[C@H](O)C(NC(=O)c4ccccc4)c4ccccc4)C(C)=C1C3(C)C)[C@]1(OC(C)=O)CO[C@@H]1C[C@@H]2O (stereo partly drawn)	?	.	0.104µM	0.0738µM	.	.
CCOc1ccc(S(=O)(=O)N2CCCC(C(=O)NCc3ccco3)C2)cc1 (stereo not drawn)	.	.	.	.	.	.
COc1ccc(NC(=O)CN2c3cccc4cccc(c34)S2(=O)=O)c(OC)c1	?	?	?	/	.	.
COc1ccc(OC)c(N2Cc3cc(C)c(C)cc3C2)c1	22.4µM	.	2.94µM	/	.	.
Cc1nc2sc(-c3ccccc3)cc2c(=O)[nH]1	10µM	.	/	.	.	.
Cc1cc(C)n(CCC(=O)N/N=C/c2c(O)ccc3ccccc23)n1	?	.	6.6µM	?	.	.
CCOc1ccc2c(c1)OC(c1ccc(C)cc1)(C(F)(F)F)NC2=O (stereo not drawn)	.	.	1.04µM	3.29µM	.	.
COC(CN(C)C(C(=O)NC1CCCCC1)c1ccccc1)OC (stereo not drawn)	.	.	.	.	.	.
C=CCN1CC(c2nc3ccccc3n2Cc2cccc3ccccc23)CC1=O (stereo not drawn)	.	.	?	12µM	.	.
CC1CC(C)CN(S(=O)(=O)c2cccc(C(=O)N3CCN(c4ccc(F)cc4)CC3)c2)C1 (stereo not drawn)	?	.	11.7µM	?	.	.
Nc1nc(N)c(N=Nc2ccc(SCC(=O)O)cc2)c(=O)[nH]1	.	.	.	.	.	.
CCOC(=O)c1cc2c(=O)n3ccccc3nc2n(Cc2ccco2)c1=NC(=O)c1ccc(OC)cc1	.	.	9.3µM	.	.	.
c1ccc(-c2cn(C[C@H]3CC[C@@H]([C@@H]4CC[C@H](Cn5cc(-c6ccccn6)nn5)O4)O3)nn2)nc1	.	.	.	?	1µM	.

Bioassay records deposited in PubChem by National Center for Advancing Translational Sciences (NCATS).
